Inconclusive results are not listed. Where a call stands in place of a potency, no number is given. Calls of active or inactive are those of the source. The call rests on the fitted dose curve; in most records, active means well fitted curve in the direction sought with a large enough effect; inconclusive means small, poorly fitted or top-dose-only effect, or another doubt; inactive means no such curve, though single readings can be large; an effect the other way counts as inactive or inconclusive.
Columns and labels:
[1] = qHTS of pediatric cancer cell lines to identify multiple opportunities for drug repurposing: Primary screen for Saos-2 cells (AID 1347097); further: nearly all actives have a fitted effect of over 40% in size; further: potency means the concentration at half of the fitted maximal effect
Summary of the method: (§1)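 Plated cells (500-1,000 per well, growth media) were allowed to settle for 5 hours, treated with compound dilutions for 48 hours, then lysed with CellTiter-Glo for 15 min at room temperature before luminescence reading.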

[2] = qHTS of pediatric cancer cell lines to identify multiple opportunities for drug repurposing: Primary screen for SK-N-SH cells (AID 1347098); further: nearly all actives have a fitted effect of over 65% in size; further: potency means the concentration at half of the fitted maximal effect
Summary of the method: (§2)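 Cells (500-1,000/well) rested 5 h, then received compounds for 48 h; metabolically active cells were measured by CellTiter-Glo luminescence. Final concentrations spanned up to 46 µM (MIPE, 11-point) or 0.59 nM-46 µM (NPC, 8-point) in primary screens, 11-point in follow-ups.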

[3] = qHTS of pediatric cancer cell lines to identify multiple opportunities for drug repurposing: Primary screen for NB1643 cells (AID 1347099); further: nearly all actives have a fitted effect of over 50% in size; further: potency means the concentration at half of the fitted maximal effect
Summary of the method: as §1

[4] = qHTS of pediatric cancer cell lines to identify multiple opportunities for drug repurposing: Primary screen for LAN-5 cells (AID 1347100); further: potency means the concentration at half of the fitted maximal effect
Summary of the method: (§3)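 Cells (500-1,000/well) in growth media were settled 5 h at 37 degrees C, then given compounds for 48 h. Viability was read as CellTiter-Glo luminescence. Primary runs used MIPE at 11 points (0.78 nM-46 µM) and NPC at 8 points (0.59 nM-46 µM); follow-ups used 11 points.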

[5] = qHTS of pediatric cancer cell lines to identify multiple opportunities for drug repurposing: Primary screen for BT-12 cells (AID 1347101); further: nearly all actives have a fitted effect of over 25% in size; further: potency means the concentration at half of the fitted maximal effect
Summary of the method: as §2

[6] = qHTS of pediatric cancer cell lines to identify multiple opportunities for drug repurposing: Primary screen for Rh18 cells (AID 1347102); further: nearly all actives have a fitted effect of over 65% in size; further: potency means the concentration at half of the fitted maximal effect
Summary of the method: as §3

[7] = qHTS of pediatric cancer cell lines to identify multiple opportunities for drug repurposing: Primary screen for OHS-50 cells (AID 1347103); further: nearly all actives have a fitted effect of over 40% in size; further: potency means the concentration at half of the fitted maximal effect
Summary of the method: as §2

[8] = qHTS of pediatric cancer cell lines to identify multiple opportunities for drug repurposing: Primary screen for RD cells (AID 1347104); further: nearly all actives have a fitted effect of over 55% in size; further: potency means the concentration at half of the fitted maximal effect
Summary of the method: as §1

[9] = qHTS of pediatric cancer cell lines to identify multiple opportunities for drug repurposing: Primary screen for MG 63 (6-TG R) cells (AID 1347105); further: nearly all actives have a fitted effect of over 50% in size; further: potency means the concentration at half of the fitted maximal effect
Summary of the method: as §1

[10] = qHTS of pediatric cancer cell lines to identify multiple opportunities for drug repurposing: Primary screen for control Hh wild type fibroblast cells (AID 1347106);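 further: series mostly up to about 46 µM; a drop in luminescence marks cytotoxicity and a rise apparent proliferation; nearly all actives have a fitted effect of over 55% in size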
Summary of the method: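 Viability after 48 h compound treatment at 37C, 500-1,000 cells/well, read as ATP luminescence with CellTiter-Glo. Primary screens used 11-point (MIPE, 0.78 nM-46 µM) or 8-point (NPC, 0.59 nM-46 µM) final concentrations; follow-up screens used 11-point dilutions.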

Structure (SMILES)	Potency [1]	Potency [2]	Potency [3]	Potency [4]	Potency [5]	Potency [6]	Potency [7]	Potency [8]	Potency [9]	Potency [10]
CCCCNC(=O)NS(=O)(=O)c1ccc(N)cc1	inactive	inactive	inactive	inactive	inactive	inactive	inactive	inactive	inactive	inactive
C[N+]12CCC(CC1)C(OC(=O)C(O)(c1ccccc1)c1ccccc1)C2 (stereo unspecified)	inactive	inactive	inactive	inactive	inactive	inactive	inactive	inactive	inactive	inactive
CC(=O)O[C@H]1C[C@@H]2CC[C@@H]3[C@H](CC[C@@]4(C)[C@H]3C[C@H]([N+]3(C)CCCCC3)[C@@H]4OC(C)=O)[C@@]2(C)C[C@@H]1N1CCCCC1	inactive	inactive	inactive	inactive	inactive	inactive	inactive	inactive	inactive	inactive
CC1(C)OC[C@@H]2O[C@@]3(C(=O)O)OC(C)(C)O[C@H]3[C@@H]2O1	inactive	inactive	inactive	inactive	inactive	inactive	inactive	inactive	inactive	inactive
Oc1ccccc1C=NCc1ccccc1	inactive	inactive	inactive	inactive	inactive	inactive	inactive	inactive	inactive	inactive
c1ccc(CC2=NCCN2)cc1	inactive	inactive	inactive	inactive	inactive	inactive	inactive	inactive	inactive	inactive
CC(=O)Nc1ncc([N+](=O)[O-])s1	inactive	inactive	inactive	inactive	inactive	inactive	inactive	inactive	inactive	inactive
CCN1CCN(C(=O)N[C@@H](C(=O)N[C@@H]2C(=O)N3C(C(=O)O)=C(CSc4nnnn4C)CS[C@H]23)c2ccc(O)cc2)C(=O)C1=O	inactive	inactive	inactive	inactive	inactive	inactive	inactive	inactive	inactive	inactive
Cc1ccccc1OCC(O)CO (stereo unspecified)	inactive	inactive	inactive	inactive	inactive	inactive	inactive	inactive	inactive	inactive
CCOC(=O)[C@H](CCc1ccccc1)N[C@@H](C)C(=O)N1[C@H](C(=O)O)C[C@@H]2CCC[C@@H]21	inactive	inactive	inactive	inactive	inactive	inactive	inactive	inactive	inactive	inactive
COc1cc(C(=O)N2CCCCCCC2)cc(OC)c1OC	inactive	inactive	inactive	inactive	inactive	inactive	inactive	inactive	inactive	inactive
CCCCCCCC/C=C\CCCCCCCCN	inactive	inactive	inactive	inactive	inactive	inactive	inactive	inactive	inactive	inactive
NS(=O)(=O)Cc1noc2ccccc12	inactive	inactive	inactive	inactive	inactive	inactive	inactive	inactive	inactive	inactive
C[C@@]12C(=O)OC(=O)[C@]1(C)C1CCC2O1	1500 nM (active)	3440 nM (active)	1190 nM (active)	2660 nM (active)	6920 nM (active)	1880 nM (active)	1740 nM (active)	4730 nM (active)	1680 nM (active)	
CC(C)NCC(O)c1ccc2ccccc2c1 (stereo unspecified)	inactive	inactive	inactive	inactive	inactive	inactive	inactive	inactive	inactive	inactive
Cc1cc(C)cc(OCC2CNC(=O)O2)c1 (stereo unspecified)	inactive	inactive	inactive	inactive	inactive	inactive	inactive	inactive	inactive	inactive
CC(=O)Nc1ccc(OC(=O)c2ccccc2OC(C)=O)cc1	inactive	inactive	inactive	inactive	inactive	inactive	inactive	inactive	inactive	inactive
COc1cc(C)nc(-n2nc(C)cc2OC)n1	inactive	inactive	inactive	inactive	inactive	inactive	inactive	inactive	inactive	inactive
CC(C(=O)O)c1cccc(Oc2ccccc2)c1 (stereo unspecified)	inactive	inactive	inactive	inactive	inactive	inactive	inactive	inactive	inactive	inactive
CC(C)[C@@H]1CC[C@@H](C)CC1=O	inactive	inactive	inactive	inactive	inactive	inactive	inactive	inactive	inactive	inactive
COP(=O)(OC)OC(c1ccc(Cl)cc1)P(=O)(OC)OC (stereo unspecified)	inactive	inactive	inactive	inactive	inactive	inactive	inactive	inactive	inactive	inactive
Cc1cc2c(OCC(CNC(C)(C)C)OC(=O)c3ccccc3)cccc2[nH]1 (stereo unspecified)	inactive	inactive	inactive	inactive	inactive	inactive	inactive	inactive	inactive	inactive
Cc1cn([C@H]2C[C@H](F)[C@@H](CO)O2)c(=O)[nH]c1=O	inactive	inactive	inactive	inactive	inactive	inactive	inactive	inactive	inactive	inactive

Structure (SMILES)	Potency [1]	Potency [2]	Potency [3]	Potency [4]	Potency [5]	Potency [6]	Potency [7]	Potency [8]	Potency [9]	Potency [10]
O=C(O)CCC(=O)Nc1ccc(S(=O)(=O)Nc2nccs2)cc1	inactive	inactive	inactive	inactive	inactive	inactive	inactive	inactive	inactive	inactive
OC1C(O)C(O)C(O)C(O)C1O (stereo unspecified)	inactive	inactive	inactive	inactive	inactive	inactive	inactive	inactive	inactive	inactive
Cc1ccc(-c2ncc(Cl)cc2-c2ccc(S(C)(=O)=O)cc2)cn1	inactive	inactive	inactive	inactive	inactive	inactive	inactive	inactive	inactive	inactive
CC(=O)NC(=O)c1ccccc1O	inactive	inactive	inactive	inactive	inactive	inactive	inactive	inactive	inactive	inactive
CCOc1cc(OCC)c(C(=O)CCC(=O)O)cc1OCC	inactive	inactive	inactive	inactive	inactive	inactive	inactive	inactive	inactive	inactive
NC1CCN(c2nc3c(cc2F)c(=O)c(C(=O)O)cn3-c2ccc(F)cc2F)C1 (stereo unspecified)	inactive	inactive	inactive	inactive	inactive	inactive	inactive	inactive	inactive	inactive
COc1ccc(/C=N/NC(=O)c2ccncc2)cc1OC	inactive	inactive	inactive	inactive	inactive	inactive	inactive	inactive	inactive	inactive
Cc1cccc(C)c1NC(=O)CN1CCCC1	inactive	inactive	inactive	inactive	inactive	inactive	inactive	inactive	inactive	inactive
CCC1NC(=O)c2cc(S(N)(=O)=O)c(Cl)cc2N1 (stereo unspecified)	inactive	inactive	inactive	inactive	inactive	inactive	inactive	inactive	inactive	inactive
COc1ccc2c(c1)c1c3n2CCN(C)C3=NCC1	inactive	inactive	inactive	inactive	inactive	inactive	inactive	inactive	inactive	inactive
CCCc1ncc(C[n+]2ccccc2C)c(N)n1	inactive	inactive	inactive	inactive	inactive	inactive	inactive	inactive	inactive	inactive
CC(=O)Nc1ccc(CC(=O)O)cc1	inactive	inactive	inactive	inactive	inactive	inactive	inactive	inactive	inactive	inactive
FC1(F)C(F)(F)C(F)(F)C2(F)C(F)(F)C(F)(F)C(F)(F)C(F)(F)C2(F)C1(F)F (stereo unspecified)	inactive	inactive	inactive	inactive	inactive	inactive	inactive	inactive		inactive
NS(=O)(=O)c1cc(C(=O)O)cc(N2CCCC2)c1Oc1ccccc1	inactive	inactive	inactive	inactive	inactive	inactive	inactive	inactive	inactive	inactive
O=S(=O)(O)c1ccc(O)cc1	inactive	inactive	inactive	inactive	inactive	inactive	inactive	inactive		inactive
CCCCOC(=O)CC(CC(=O)OCCCC)(OC(C)=O)C(=O)OCCCC	inactive	inactive	inactive	inactive	inactive	inactive		inactive	inactive	inactive
Cc1cc(-c2ccccc2)nnc1NCCN1CCOCC1	inactive	inactive	inactive	inactive	inactive	inactive	inactive	inactive		inactive
COc1cc(O)c(C(=O)c2ccccc2)cc1S(=O)(=O)O	inactive	inactive	inactive	inactive	inactive	inactive	inactive	inactive	inactive	inactive
CN(C)CCOC(=O)C(c1ccccc1)C1(O)CCCC1 (stereo unspecified)	inactive	inactive	inactive	inactive	inactive	inactive	inactive	inactive		inactive
CCCCCCCCCCCCCCCCO	inactive	inactive	inactive	inactive	inactive	inactive	inactive	inactive		inactive
CN1CCN(c2c(F)cc3c(=O)c(C(=O)O)cn4c3c2SCC4)CC1	inactive	inactive	inactive	inactive	inactive	inactive	inactive	inactive		inactive
O=C(O)C1(C(=O)O)CCC1.[NH2-].[NH2-].[Pt+2]	inactive	inactive	inactive	inactive	inactive	inactive	inactive	inactive		inactive
CCN(CC)CCNC(=O)COc1ccc(OC)cc1	inactive	inactive	inactive	inactive	inactive	inactive	inactive	inactive	inactive	inactive

Source: PubChem BioAssay (NCATS)
